# In all, about 5,500 compounds went through this assay and about 2,000 (36%) were called active. About 18% were inconclusive and are not listed. Some of the results follow. Values without a mark were called inactive. Cut-off read from the data, not from the text of the source: active = normalized growth mostly below about 0.91 (no sharp cut-off); inconclusive = no clear call, values can overlap the other calls; inactive = mostly above about 0.92.
# Experiment: chemical genetic growth profiling, strain panel (AID 1159580);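 note: tested at 20 µM; growth read once vehicle control cultures reached saturation at 30 °C; 1 = growth at the plate median or of vehicle wells; lower values mean less growth of the strain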
# Details: S. cerevisiae deletion strains, growth OD
smiles,measurement,setting,value
O=C(O)c1c2ccccc2cc2ccccc12,normalized growth,"locus YAL013W, strain DEP1, active compounds read low",1.02
same,normalized growth,"locus YAL021C, strain ccr4, active compounds read low",0.973
same,normalized growth,"locus YAL026C, strain drs2, active compounds read low",1.02
same,normalized growth,"locus YAL030W, strain snc1, active compounds read low",0.99
same,normalized growth,"locus YBL061C, strain skt5, active compounds read low",1
same,normalized growth,"locus YBR009C, strain hhf1, active compounds read low",0.989
same,normalized growth,"locus YBR021W, strain FUR4, active compounds read low",0.967
same,normalized growth,"locus YBR023C, strain chs3, active compounds read low",1.01
same,normalized growth,"locus YBR171W, strain sec66, active compounds read low",0.994
same,normalized growth,"locus YBR229C, strain ROT2, active compounds read low",1.02
same,normalized growth,"locus YBR231C, strain swc5, active compounds read low",1.01
same,normalized growth,"locus YBR279W, strain paf1, active compounds read low",0.959
same,normalized growth,"locus YCL011C, strain gbp2, active compounds read low",0.998
same,normalized growth,"locus YCL016C, strain dcc1, active compounds read low",1.01
same,normalized growth,"locus YCL029C, strain bik1, active compounds read low",0.992
same,normalized growth,"locus YCL061C, strain MRC1, active compounds read low",1
same,normalized growth,"locus YCL069W, strain vba3, active compounds read low",1.01
same,normalized growth,"locus YCR088W, strain abp1, active compounds read low",0.996
same,normalized growth,"locus YDL005C, strain med2, active compounds read low",0.99
same,normalized growth,"locus YDL035C, strain GPR1, active compounds read low",1
same,normalized growth,"locus YDL040C, strain nat1, active compounds read low",0.991
same,normalized growth,"locus YDL074C, strain BRE1, active compounds read low",1.03
same,normalized growth,"locus YDL101C, strain DUN1, active compounds read low",1.02
same,normalized growth,"locus YDL134C, strain PPH21, active compounds read low",1.01
same,normalized growth,"locus YDL185W, strain tfp1, active compounds read low",0.953
same,normalized growth,"locus YDL192W, strain arf1, active compounds read low",0.98
same,normalized growth,"locus YDR001C, strain nth1, active compounds read low",0.991
same,normalized growth,"locus YDR069C, strain doa4, active compounds read low",0.991
same,normalized growth,"locus YDR101C, strain arx1, active compounds read low",0.983
same,normalized growth,"locus YDR137W, strain rgp1, active compounds read low",0.965
same,normalized growth,"locus YDR150W, strain NUM1, active compounds read low",1.02
same,normalized growth,"locus YDR159W, strain sac3, active compounds read low",1.03
same,normalized growth,"locus YDR162C, strain NBP2, active compounds read low",1.03
same,normalized growth,"locus YDR195W, strain ref2",1.26 [resistant] (active)
same,normalized growth,"locus YDR297W, strain sur2, active compounds read low",0.99
same,normalized growth,"locus YDR318W, strain mcm21, active compounds read low",0.976
same,normalized growth,"locus YDR334W, strain swr1, active compounds read low",1
same,normalized growth,"locus YDR335W, strain msn5, active compounds read low",1
same,normalized growth,"locus YDR388W, active compounds read low",0.98
same,normalized growth,"locus YDR392W, strain spt3, active compounds read low",0.906
same,normalized growth,"locus YDR502C, strain sam2, active compounds read low",0.986
same,normalized growth,"locus YEL003W, strain gim4, active compounds read low",0.994
same,normalized growth,"locus YEL037C, strain rad23, active compounds read low",1.01
same,normalized growth,"locus YEL061C, strain CIN8 (second series), active compounds read low",0.993
same,normalized growth,"locus YEL061C, strain CIN8, active compounds read low",1.01
same,normalized growth,"locus YER015W, strain faa2, active compounds read low",1.01
same,normalized growth,"locus YER016W, strain bim1, active compounds read low",1.01
same,normalized growth,"locus YER110C, active compounds read low",0.964
same,normalized growth,"locus YER111C, strain swi4, active compounds read low",0.997
same,normalized growth,"locus YER155C, strain BEM2 (second series), active compounds read low",1.01
same,normalized growth,"locus YER155C, strain BEM2, active compounds read low",1.01
same,normalized growth,"locus YER167W, strain BCK2, active compounds read low",1.02
same,normalized growth,"locus YFR010W, strain ubp6, active compounds read low",1.01
same,normalized growth,"locus YGL078C, strain dbp3, active compounds read low",0.969
same,normalized growth,"locus YGL086W, strain mad1, active compounds read low",0.984
same,normalized growth,"locus YGL167C, strain pmr1, active compounds read low",1
same,normalized growth,"locus YGL173C, strain kem1, active compounds read low",0.996
same,normalized growth,"locus YGL227W, strain vid30, active compounds read low",1
same,normalized growth,"locus YGL240W, strain doc1, active compounds read low",0.964
same,normalized growth,"locus YGL248W, strain PDE1, active compounds read low",1.02
same,normalized growth,"locus YGL253W, strain hxk2, active compounds read low",1.01
same,normalized growth,"locus YGR078C, strain PAC10, active compounds read low",1.01
same,normalized growth,"locus YGR135W, strain pre9, active compounds read low",0.971
same,normalized growth,"locus YGR229C, strain SMI1, active compounds read low",1.02
same,normalized growth,"locus YGR252W, strain gcn5, active compounds read low",0.955
same,normalized growth,"locus YHR013C, strain ard1, active compounds read low",0.926
same,normalized growth,"locus YHR027C, strain rpn1, active compounds read low",1.01
same,normalized growth,"locus YHR030C, strain SLT2, active compounds read low",1.01
same,normalized growth,"locus YHR079C, strain IRE1 (second series), active compounds read low",0.989
same,normalized growth,"locus YHR094C, strain hxt1, active compounds read low",0.987
same,normalized growth,"locus YHR129C, strain ARP1, active compounds read low",1.02
same,normalized growth,"locus YHR142W, strain chs7, active compounds read low",0.987
same,normalized growth,"locus YHR200W, strain rpn10, active compounds read low",0.977
same,normalized growth,"locus YIL066C, strain RNR3, active compounds read low",0.981
same,normalized growth,"locus YIL073C, strain SPO22, active compounds read low",0.924
same,normalized growth,"locus YIL125W, strain kgd1, active compounds read low",0.959
same,normalized growth,"locus YIR030C, strain dcg1, active compounds read low",0.987
same,normalized growth,"locus YJL092W, strain hpr5, active compounds read low",1.01
same,normalized growth,"locus YJL095W, strain BCK1 (second series), active compounds read low",0.988
same,normalized growth,"locus YJL095W, strain BCK1, active compounds read low",1
same,normalized growth,"locus YJL115W, strain asf1, active compounds read low",0.997
same,normalized growth,"locus YJL129C, strain trk1, active compounds read low",1
same,normalized growth,"locus YJL134W, strain LCB3, active compounds read low",1.01
same,normalized growth,"locus YJL154C, strain vps35, active compounds read low",0.988
same,normalized growth,"locus YJL164C, strain tpk1, active compounds read low",0.969
same,normalized growth,"locus YJL166W, strain qcr8, active compounds read low",0.973
same,normalized growth,"locus YJL168C, strain set2, active compounds read low",0.971
same,normalized growth,"locus YJL187C, strain SWE1 (second series), active compounds read low",1.01
same,normalized growth,"locus YJL187C, strain SWE1, active compounds read low",0.985
